Counter-ions that a name gives are not always drawn.
Each molecule was assayed on Saccharomyces cerevisiae BY4741 SeMeCo community (assay: z-score of subpopulation abundance vs DMSO median, subpopulation auxotrophic for L; higher = larger share of this subpopulation than in DMSO controls). Conditions: 10 µM; 24 h; SM minimal medium; subpopulation (auxotrophy): L.
Method: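 Fluorescent four-plasmid SeMeCo (self-establishing metabolically cooperating S. cerevisiae BY4741 community; plasmids pH-mRuby2, pL-mWasabi, pU-eCFP, pM-TagRFP657) was grown 24 h in minimal SM medium with each Selleck FDA-approved drug at 10 µM in 384-well plates. Cells were fixed and imaged by high-content confocal microscopy. For each auxotrophic subpopulation (and the prototroph), a z-score gives the deviation from the DMSO vehicle-control population median.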

Structure (SMILES) | z-score of subpopulation abundance
CC(NC(C)(C)C)C(=O)c1cccc(Cl)c1 (centres undefined) [Amfebutamone (Bupropion) HCl] | 0.13
Oc1cc(Cl)ccc1Oc1ccc(Cl)cc1Cl [Triclosan] | -0.94
COC(=O)C1=CCCN(C)C1 [Arecoline HBr] | 0.3
CC[C@@H](C(N)=O)N1CCCC1=O [Levetiracetam] | 0
C[C@H]1O[C@H](O[C@H]2[C@H](O)[C@@H](O)[C@@H](O)[C@H](O)[C@@H]2O)[C@@H](N)C[C@@H]1NC(=N)C(=O)O [Kasugamycin hydrochloride] | 0.8
COc1cc2c(cc1OC)C1CC(=O)C(CC(C)C)CN1CC2 (centres undefined) [Tetrabenazine (Xenazine)] | 1.69
O=C(O[C@H]1C[C@H]2CC[C@@H](C1)[N+]21CCCC1)C(O)(c1ccccc1)c1ccccc1 [Trospium chloride] | -0.17
CN[C@@H]1[C@@H](O)[C@@H](O[C@@H]2[C@@H](O)[C@H](O[C@H]3O[C@H]([C@@H](C)O)[C@@H](O)[C@H](O)[C@H]3N)[C@@H](N)C[C@H]2N)OC[C@]1(C)O [Geneticin (G418 Sulfate)] | 0.54
CN1c2ccccc2C(NCCCCCCC(=O)O)c2ccc(Cl)cc2S1(=O)=O (centres undefined) [Tianeptine sodium] | -0.37
CC[N+](C)(CC)CCOC(=O)C(O)(c1ccccc1)c1ccccc1 [Methylbenactyzine Bromide] | -0.83
N[C@@H]1C[C@H]1c1ccccc1 [Tranylcypromine (2-PCPA) HCl] | -0.64
C#C[C@]1(O)C=C[C@H]2[C@@H]3CCC4=CC(=O)CC[C@@H]4[C@H]3CC[C@@]21CC [Gestodene] | 0.46
COc1ccc2c(c1)[C@]13CCCC[C@@H]1[C@H](C2)N(C)CC3 [Dextromethorphan hydrobromide hydrate] | 0.57
CCN1CC2(OC(=O)c3ccccc3NC(C)=O)CCC(OC)C34C1C(CC23)C1(O)CC(OC)C2CC4C1(O)C2OC (centres undefined) [Lappaconitine] | 0.34
CN1[C@@H]2C[C@@H](OC(=O)[C@H](CO)c3ccccc3)C[C@H]1[C@@H]1O[C@@H]12 [Scopolamine HBr] | -0.33
C[C@@H]1CC[C@H]2[C@@H](C)C(=O)O[C@@H]3O[C@@]4(C)CC[C@@H]1[C@]32OO4 [Artemisinin] | -0.11
CN(C)[C@@H]1C(=O)C(C(N)=O)=C(O)[C@@]2(O)C(=O)C3=C(O)c4c(O)ccc(Cl)c4[C@@](C)(O)[C@H]3C[C@@H]12 [Chlortetracycline HCl] | -0.76

Structure (SMILES) | z-score of subpopulation abundance
COc1ccc2[nH]cc(CCN)c2c1 [5-Methoxytryptamine] | 0.52
NCC(O)c1ccc(O)cc1 (racemic) [(+,-)-Octopamine HCl] | -0.17
NC(=O)CN1CCCC1=O [Piracetam] | 1.45
CN1C(=O)COc2c(C(=O)NC3CN4CCC3CC4)cc(Cl)cc21 (centres undefined) [Azasetron HCl] | 0.07
CCN(C)C(=O)Oc1cccc([C@H](C)N(C)C)c1 [Rivastigmine Tartrate] | 1.02
C=CC[C@]1(O)CC[C@H]2[C@@H]3CCC4=CC(=O)CCC4=C3C=C[C@@]21C [Altrenogest] | 0.59
CCOC(=O)Nc1ccc(NCc2ccc(F)cc2)cc1N [Retigabine 2HCl] | -0.41
NCCc1c[nH]c2ccc(O)cc12 [Serotonin HCl] | -1.08
C=CCN1C[C@H](C(=O)N(CCCN(C)C)C(=O)NCC)C[C@@H]2c3cccc4[nH]cc(c34)C[C@H]21 [Cabergoline] | 0.36
N#Cc1nn(-c2c(Cl)cc(C(F)(F)F)cc2Cl)c(N)c1[S+]([O-])C(F)(F)F (centres undefined) [Fipronil] | -0.6
C=C[C@H]1CN2CC[C@H]1C[C@H]2[C@H](O)c1ccnc2ccccc12 [Cinchonidine] | 0.13
C[N+]1(C)[C@@H]2C[C@@H](OC(=O)[C@H](CO)c3ccccc3)C[C@H]1[C@@H]1O[C@@H]12 [Methscopolamine] | 0.57
CC(=O)OCC1=C(C(=O)O)N2C(=O)C(N)C2SC1 (centres undefined) [7-Aminocephalosporanic acid] | 0.13
CC1(C)SC2C(N)C(=O)N2C1C(=O)O (centres undefined) [6-Aminopenicillanic acid] | -0.39
CC(C)(O)C(Cl)(Cl)Cl [Chlorobutanol] | 0.36
CCCCCCCCCCCCCCCC[n+]1ccccc1 [Cetylpyridinium Chloride] | -2.16
O=[N+]([O-])C(Br)(CO)CO [Bronopol] | -0.82
